# Compounds with a hit are over-represented: about 5.2% of the library has one in this group of screens.
# Sfp inh: inhibitors of Bacillus subtilis Sfp phosphopantetheinyl transferase | 310,000 compounds, 3.5% hits | Biochemical Sfp PPTase activity, qHTS | AID 1490 | Potency, µM, inactives show largest response in the series, negative = inhibition, most hits filed as inhibitors;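 also: the enzyme is Sfp with the accession as filed and its product quenches rhodamine fluorescence; 0% = enzyme reaction without inhibitor and -100% = no enzyme wells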
#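 Buffer: 50 mM Hepes-Na pH 7.6, 10 mM MgCl2, 0.01% Nonidet P-40, 0.01% BSA. Enzyme 15 nM, pre-exposed to compound 15 min; substrates then added and fluorescence change tracked over 30 min.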
# mIDH1 inhibitor: blocks human mutant IDH1 R132H enzyme | IDH1-R132H enzyme, NADPH consumption, diaphorase/resazurin fluorescence | Potency, µM (doses to about 76.6 µM), for inactives: at the highest dose activity change, negative = inhibition, usual class: inhibitors | O75874 | AID 602179 | 390,000 compounds, 0.093% hits; also: nearly all actives have a fitted effect of over 65% in size
#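 IDH1-R132H (0.5 ug/mL) preincubated 30 min with compound, then NADPH (0.016 mM) and alpha-KG (2 mM) added; 80 min at RT, pH 7.5. Remaining NADPH coupled via diaphorase/resazurin to fluorescence (540/590 nm); concentration-response curves normalized to no-enzyme control.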
# PLK1 PBD inh: PLK1 (human) polo-box domain binding inhibition | Plk1 PBD binding of FITC phosphopeptide, fluorescence polarization | Potency, µM, for the others: max response, negative = inhibition, usual class: inhibitors | 360,000 compounds, 2.8% hits; also: series mostly up to about 57 µM; nearly all actives have a fitted effect of over 65% in size
# Target sequence (P53350 whole entry, looked up, the tested form may be a part): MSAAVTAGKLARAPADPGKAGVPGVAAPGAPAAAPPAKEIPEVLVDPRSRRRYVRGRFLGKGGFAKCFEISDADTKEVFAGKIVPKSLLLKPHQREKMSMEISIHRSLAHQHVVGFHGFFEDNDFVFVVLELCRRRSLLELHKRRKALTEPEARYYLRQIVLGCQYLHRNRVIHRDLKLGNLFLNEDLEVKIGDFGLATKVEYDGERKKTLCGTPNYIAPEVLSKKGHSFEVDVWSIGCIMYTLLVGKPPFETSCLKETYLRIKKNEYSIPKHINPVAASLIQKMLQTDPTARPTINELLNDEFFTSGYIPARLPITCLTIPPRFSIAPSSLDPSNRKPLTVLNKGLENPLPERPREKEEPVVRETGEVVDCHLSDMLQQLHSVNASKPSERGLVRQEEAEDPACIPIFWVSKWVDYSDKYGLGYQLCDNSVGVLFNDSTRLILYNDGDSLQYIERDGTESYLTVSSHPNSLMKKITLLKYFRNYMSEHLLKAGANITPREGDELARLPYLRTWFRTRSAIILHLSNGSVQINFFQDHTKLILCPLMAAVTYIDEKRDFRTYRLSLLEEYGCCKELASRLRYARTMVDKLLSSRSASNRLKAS
# VDR inh: vitamin D3 receptor (human) inhibition | VDR-SRC2-3 peptide fluorescence polarization, 2 h | P11473 | Potency, µM, without a hit: max response, negative = inhibition, actives largely listed as inhibitors | 400,000 compounds, 0.93% hits
#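 Measured by FP: displacement of SRC2-3 coactivator peptide from VDR by library compounds, following a two-hour ambient incubation.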
# rTrxR1 inhibitor: blocks rat thioredoxin reductase 1; recombinant rTrxR1, NADPH fluorescence consumption, selenite substrate; Potency, µM (doses to about 114 µM), without a hit: at the highest dose activity change, negative = inhibition, most hits filed as inhibitors; 390,000 compounds, 1% hits; also: nearly all actives have a fitted effect of over 65% in size
#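 Rat TrxR1 (90 nM in the dispensed reagent) was pre-reduced with 400 uM NADPH for 5 min at room temperature, then incubated with compound for 15 min. After 400 uM selenite was added, NADPH fluorescence (Ex 340/Em 450 nm) was followed for 8 min.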
# TrxR1 substrate: substrates of rat thioredoxin reductase 1 | O89049 | purified TrxR1 substrate turnover, NADPH consumption readout | Potency, µM (titrated, usually from 114 µM), inactives show at the highest dose activity change, negative = substrate turnover | 390,000 compounds, 0.01% hits; also: nearly all actives have a fitted effect of over 50% in size
#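 Rat TrxR1, dispensed at 90 nM, was prereduced with 400 uM NADPH (final) for 5 min at ~22 deg C, then incubated with compound 15 min before 400 uM selenite. A first-read NADPH fluorescence drop versus no-compound background flagged substrates.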
# * marks the source's active call; other numbers are inactive results; ? = inconclusive; · = no result shown; [ ] = dose if it differs, or a comment. Calls follow the shape of the dose curve; as a rule, active = well fitted curve in the direction sought with a large enough effect; inconclusive = small, poorly fitted or top-dose-only effect, or another doubt; inactive = no such curve, though single readings can be large; an effect the other way counts as inactive or inconclusive. Unless noted, % is scaled to controls: 0 for no effect and ±100 for the full control effect; potency is read from the fitted curve at half-maximal effect.
SMILES,Sfp inh,mIDH1 inhibitor,PLK1 PBD inh,VDR inh,rTrxR1 inhibitor,TrxR1 substrate
CN(c1ccccc1)S(=O)(=O)c1cccc(NC(=O)Cn2cnc3c2c(=O)n(C)c(=O)n3C)c1,12%,-2%,-4%,0%,0%,-5%
COc1ccc(CCn2c(-n3nc(C)cc3C)nc3c2c(=O)[nH]c(=O)n3C)cc1,·,3%,3µM*,-23%,-1%,12%[57.1 µM]
COc1ccc(C(=O)C(OC(=O)CNC(=O)c2ccco2)c2ccccc2)cc1 (stereo not drawn),79µM*,-5%,-4%,2%,-21%,2%
COc1ccc(C(=O)C[n+]2ccccc2Cl)cc1,·,·,·,·,-15%,22%
CC(CCc1ccccc1)NC(=O)Cc1ccc([N+](=O)[O-])cc1 (stereo not drawn),10%,1%,30µM*,?,0%,-7%
c1ccc(CCNc2nc(-c3ccccn3)cs2)cc1,20µM*,-8%,-20%,12%,20%,8%
COc1cc(C(=O)NNC(=O)c2ccc(NC(=O)C(C)(C)C)cc2)cc(OC)c1OC,18%,-2%,-8%,-17%,19%[57.1 µM],4%[57.1 µM]
CCN(CC)c1ccc(S(=O)(=O)N2CCOCC2)cc1NC(=O)COC(=O)/C=C/c1ccc(C)o1,·,7%,-7%,-8%,71µM*,-10%
O=C(Nc1nccs1)[C@@H]1CC=C[C@@H]2CCN(Cc3ccc(Cl)c(Cl)c3)C(=O)[C@@H]21,·,·,·,·,1%,-5%
CC(C)C[C@H](N)c1nnc(S(=O)(=O)Cc2cccc(F)c2)o1,18µM*,9%,?,18µM*,0.63µM*,11%[57.1 µM]
O=C(NCC1CCCO1)C1CCN(S(=O)(=O)N2CCCC2)CC1 (stereo not drawn),-2%,0%,0%,-4%,15%,8%
COc1ccc(NC(=O)CCNS(=O)(=O)c2cccc3nonc23)c(OC)c1,8%,4%,-6%,11%,18%[0.457 µM],-3%
O=C(Nc1ncc(Cc2ccccc2Cl)s1)c1ccc2c(c1)CC(c1ccccc1)OC2=O (stereo not drawn),·,16%,·,-3%,28%,10%
O=C(N/N=C/c1ccc(Cl)cc1Cl)c1ccc2nc[nH]c2c1,-18%,6%,-14%,-3%,27%,3%
CCOC(=O)c1cnc2ccc(OCC)cc2c1NCc1ccccc1,32µM*,-2%,-4%,-18%,15%,33%
O=C1C(=O)N(CCN2CCOCC2)C(c2cccnc2)/C1=C(/O)c1ccccc1 (stereo not drawn),7%,·,·,·,·,·
COc1ccc(-c2noc(-c3ccc(N4CCCC4)c([N+](=O)[O-])c3)n2)cc1,·,6%,·,6%,1%,0%
O=c1c(Cl)c(O)c2cccc3c4ccccc4n1c23,14µM*,5%,-27%,?,-27%,172%
Cc1ccc(S(=O)(=O)/N=C2\C=C(NS(=O)(=O)c3ccccc3)C(=O)c3ccccc32)cc1,·,11%,15µM*,?,?,-15%
CCOC(=O)CSC1=C(C#N)C(c2ccccc2C)C2=C(CCCC2=O)N1 (stereo not drawn),14µM*,-2%,-10%,-6%,-11%,9%
Brc1ccc(CN2CCCCCC2)cc1,·,12%,-5%,1%,-77%,7%[57.1 µM]
COC(=O)C(=C/C(C)=C/c1cccnc1)C(=O)OC,7%,-8%,-12%,?,56µM*,-7%
CN(C)C(=S)Nc1nc2ccccc2s1,14µM*,3%,11µM*,?,?,-5%[57.1 µM]
COc1ccc(Br)cc1CN1CCN(C(=O)c2cccc(F)c2)CC1,50µM*,-1%,-10%,-9%,-13%,-14%
N#Cc1ccc(-c2cccs2)nc1SCc1c(F)cccc1Cl,·,-16%,·,-2%,-2%,27%
SMILES,Sfp inh,mIDH1 inhibitor,PLK1 PBD inh,VDR inh,rTrxR1 inhibitor,TrxR1 substrate
COc1ccc(-c2nnc(SCC(=O)c3ccc[nH]3)n2-c2ccccc2)cc1,5%,-3%,-4%,-9%,-6%,-2%
COCCCNC(=O)C1Cc2cc(S(=O)(=O)N3CCCC3)ccc2N1C(C)=O (stereo not drawn),9%,0%,21µM*,?,4%,-7%
COC(=O)Nc1nnc(-c2ccncc2)s1,-52%,-4%,27µM*,-26%,12%,187%
CCC(=O)NC(=S)Nc1c(C)cc(Br)cc1C,20%,14%,-3%,-12%,28µM*,3%
CC1(C)CC(=O)C2=C(C1)c1c(ccc3ccccc13)NC2c1cc([N+](=O)[O-])cc([N+](=O)[O-])c1O (stereo not drawn),4µM*,?,3.4µM*,-6%,10%[57.1 µM],-12%
S=c1[nH]c(-c2ccccc2)cn1/N=C/c1ccncc1,79µM*,16%,?,-3%,-21%,6%
Cc1ccccc1S(=O)(=O)N1[C@@H](c2ccccc2)C(C(=O)O)=CC[C@H]1c1ccc(Cl)cc1,·,-9%,?,?,18%[57.1 µM],-2%
Cc1ccc(C)c(NNC(N)=S)c1,50µM*,-3%,-15%,-29%,1%[57.1 µM],1%[57.1 µM]
Cc1cccc(N(C)S(=O)(=O)c2cc3[nH]c(=O)c(=O)[nH]c3cc2C)c1,·,0%,·,4%,17%,1%
COc1cccc(NC(=O)CN(C)CC(=O)NCc2ccc(F)cc2)c1,·,3%,2%,5%,7%[2.29 µM],8%[57.1 µM]
COc1ccc2cc(S(=O)(=O)N3CCCC(C)C3)ccc2c1 (stereo not drawn),-5%,1%,27µM*,89µM*,9%,-4%
COc1ccc(-c2n[nH]c(C)c2-c2cc(OC)ccc2O)cc1,40µM*,1%,0%,8%,-13%,-2%
O=C(N/N=C/c1c(O)ccc2ccccc12)Nc1ccccc1,·,2%,0%,-15%,19%,0%
Nn1c(Cc2ccccc2F)n[nH]c1=S,?,8%,-8%,-4%,-5%,9%
CC(=O)CSc1ncnc2sc3c(c12)CCC3,2%,-1%,-8%,-8%,-7%[57.1 µM],4%
Cc1ccccc1NC(=O)Cn1c(=O)n(Cc2ccc3c(c2)OCO3)c(=O)c2oc3ccccc3c21,·,6%,·,12%,27%,6%
COc1ccc(CN2CCc3cc(OC)c(OC)cc3C2)cc1O,-15%,5%,3%,2%,2%,1%
Cc1c(C(=O)N(C)C)sc2nc(-c3ccccn3)[nH]c(=O)c12,89µM*,-3%,-30%,-11%,12%[57.1 µM],11%[57.1 µM]
CCCCN(CC)C(=O)/C=C/c1cccc([N+](=O)[O-])c1,1%,3%,27µM*,4%,4%,3%

# Compound activity as filed in PubChem BioAssay.
